According to the supplement of paper PMC6555819:

Assays:
Experiment in all cases: PBM binding z-score (relative to random genomic background probes); higher = stronger binding; sequences stand for … in GC…GCGATTGACAGCGTAGAATGAAGG
[1] = tested on: FXR:RXRa (NR concentration 270 nM, RXRa partner concentration 90 nM)
Method in brief: (§1)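 Each nuclear receptor dimer, without ligand, was incubated for 1 h on custom Agilent 4×180K protein-binding microarrays. Binding was detected with antibodies against each partner (one per run), and scanned fluorescence was regression-normalized. The binding z-scores are referenced to random human genomic background probes.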

[2] = tested on: LXRa:RXRa (NR concentration 270 nM, RXRa partner concentration 90 nM)
Method in brief: as §1

[3] = tested on: LXRa homodimer (NR concentration 270 nM)
Method in brief: as §1

[4] = tested on: LXRb:RXRa (NR concentration 270 nM, RXRa partner concentration 90 nM)
Method in brief: as §1

[5] = tested on: LXRb homodimer (NR concentration 270 nM)
Method in brief: as §1

[6] = tested on: PPARa:RXRa (NR concentration 270 nM, RXRa partner concentration 90 nM)
Method in brief: as §1

[7] = tested on: PPARg:RXRa (NR concentration 180 nM, RXRa partner concentration 90 nM)
Method in brief: as §1

[8] = tested on: PPARg:RXRa 270nM:90nM, anti-RXR (NR concentration 270 nM, RXRa partner concentration 90 nM)
Method in brief: as §1

[9] = tested on: PPARg:RXRa 30nM:10nM, anti-RXR (NR concentration 30 nM, RXRa partner concentration 10 nM)
Method in brief: as §1

[10] = tested on: PPARg:RXRa 90nM:30nM, anti-RXR (NR concentration 90 nM, RXRa partner concentration 30 nM)
Method in brief: as §1

[11] = tested on: PPARg:RXRa DBDmut IVT, anti-RXR (DBD mutation: RXRa K156A/R161A, NR concentration 270 nM, RXRa partner concentration 90 nM)
Method in brief: as §1

[12] = tested on: PPARg:RXRa IVT, anti-PPARg (NR concentration 270 nM, RXRa partner concentration 90 nM)
Method in brief: as §1

[13] = tested on: PPARg DBDmut:RXRa IVT, anti-PPARg (DBD mutation: PPARg1 K132A/R137A, NR concentration 270 nM, RXRa partner concentration 90 nM)
Method in brief: as §1

[14] = tested on: PPARg DBDmut IVT, anti-PPARg (DBD mutation: PPARg1 K132A/R137A, NR concentration 270 nM)
Method in brief: as §1

[15] = tested on: PPARg homodimer (NR concentration 180 nM)
Method in brief: as §1

[16] = tested on: PXR:RXRa (NR concentration 270 nM, RXRa partner concentration 90 nM)
Method in brief: as §1

[17] = tested on: PXR homodimer (NR concentration 270 nM)
Method in brief: as §1

[18] = tested on: RARa:RXR (NR concentration 270 nM, RXRa partner concentration 90 nM)
Method in brief: as §1

[19] = tested on: RARa homodimer (NR concentration 270 nM)
Method in brief: as §1

[20] = tested on: RARb:RXRa (NR concentration 270 nM, RXRa partner concentration 90 nM)
Method in brief: as §1

Sequence | PBM binding z-score [1] | PBM binding z-score [2] | PBM binding z-score [3] | PBM binding z-score [4] | PBM binding z-score [5] | PBM binding z-score [6] | PBM binding z-score [7] | PBM binding z-score [8] | PBM binding z-score [9] | PBM binding z-score [10] | PBM binding z-score [11] | PBM binding z-score [12] | PBM binding z-score [13] | PBM binding z-score [14] | PBM binding z-score [15] | PBM binding z-score [16] | PBM binding z-score [17] | PBM binding z-score [18] | PBM binding z-score [19] | PBM binding z-score [20]
ACTATTATTTGACTTAGGGCAACCGATACGACGC | 0.71 | 0.925 | 1.54 | 0.685 | 1.46 | 0.557 | 1.15 | 0.779 | 0.924 | 0.948 | 0.814 | 0.633 | 1.79 | 2.46 | 2.16 | 0.502 | 1.69 | 0.728 | 3.4 | 1.21
TCGAGTAGGTTACCAATGGGGCATCCAGCTTTCT | -0.0343 | 1.12 | -0.623 | 0.546 | -1.16 | 1.27 | 0.366 | 1.12 | 1.25 | 1.19 | 3.43 | 2.56 | -0.589 | -0.544 | -0.353 | -0.193 | -0.691 | 0.352 | -1.07 | 1.03
TCTCGGAGGCCACGAAGGTCAGAGCTTTCCAGAG | 0.966 | 1.34 | -0.257 | 1.25 | -1.36 | 2.21 | 0.256 | 1.82 | 1.63 | 1.54 | 1.55 | 1.81 | -1.16 | -1.03 | 0.239 | 2.19 | 0.613 | 2.29 | -1.17 | 3.38
CTCGAAAGGTCGGTTGTGGTGAGTATACGGATAA | 2.01 | 1.54 | 0.263 | 1.67 | 0.416 | 2.29 | 0.242 | 0.949 | -0.0875 | 0.394 | 0.261 | 0.611 | -0.0487 | 0.467 | 1.3 | 1.13 | 0.427 | 1.81 | 1.01 | 3.03
CCGACTGGGGCATAAGGTTACAATAAGCCAGCCC | 0.415 | 1.46 | -0.348 | 0.936 | -0.85 | 1.9 | 2.58 | 3.36 | 0.985 | 2.68 | 3.12 | 3.35 | -1.72 | -1.42 | 0.586 | 0.38 | -0.291 | 1.17 | -0.0919 | 1.58
TCAGACACGTGAAGGTAACTCAGGTACGCAGTCG | 0.454 | 1.57 | -0.182 | 0.638 | -0.58 | 0.588 | 0.903 | 1.81 | 3.41 | 2.58 | 2.01 | 0.0169 | -0.15 | -0.175 | 0.0115 | 0.416 | -0.294 | 0.632 | -0.256 | 0.338
TAGCCTAGGCCATGCGGGCCAGTATAGTGTCGGC | -0.771 | -1.17 | -0.671 | -1.47 | -1.47 | -0.776 | -0.313 | -1.06 | -0.847 | -1.18 | -0.849 | -0.0851 | -0.949 | -1.38 | -1.26 | -0.956 | -1.02 | -0.877 | -1.18 | 0.00206
